Reference: PubChem BioAssay (NCI)
Compounds without any hit were thinned out: in the full panel of roughly 83,000, 20% have a hit.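 Single-concentration screen, 48 h exposure, 96-well plates. Endpoint: percent growth. Below 10 = active.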 Calls of active or inactive are those of the source.

How the values were obtained:
Assay in all cases: NCI-60 one-dose screen, 48 h (100 = growth as untreated, 0 = no growth, -100 = all killed)
Conditions in all cases: 10 µM unless noted
NCI-H23 lung = system: NCI-H23 lung
NCI-H226 lung = system: NCI-H226 lung
NCI-H322M lung = system: NCI-H322M lung
HOP-62 NSCLC = system: HOP-62 NSCLC
NCI-H460 lung = system: NCI-H460 lung
786-0 renal = system: 786-0 renal
MDA-MB-231 breast = system: MDA-MB-231 breast
SF-268 CNS = system: SF-268 CNS
SF-539 CNS = system: SF-539 CNS
M14 melanoma = system: M14 melanoma
PC-3 prostate = system: PC-3 prostate
UACC-62 melanoma = system: UACC-62 melanoma
SK-MEL-28 melanoma = system: SK-MEL-28 melanoma
UO-31 renal = system: UO-31 renal
OVCAR-5 ovarian = system: OVCAR-5 ovarian
OVCAR-3 ovarian = system: OVCAR-3 ovarian
NCI/ADR-RES ovarian = system: NCI/ADR-RES ovarian
SW-620 colon = system: SW-620 colon
MCF7 breast = system: MCF7 breast
KM12 colon = system: KM12 colon

Measured: growth

O=[N+]([O-])c1cccc([As]=[As]c2cccc([N+](=O)[O-])c2)c1 (stereo not given)
active: NCI-H23 lung -36.4% | NCI-H226 lung -60.7% | NCI-H322M lung -97.4% | HOP-62 NSCLC -95.1% | NCI-H460 lung -65.7% | 786-0 renal -93% | MDA-MB-231 breast -91.8% | SF-268 CNS -92.1% | SF-539 CNS -99.7% | M14 melanoma -94.4% | PC-3 prostate -84.8% | UACC-62 melanoma -97.6% | SK-MEL-28 melanoma -98.4% | UO-31 renal -98.7% | OVCAR-5 ovarian -85.2% | OVCAR-3 ovarian -96.1% | NCI/ADR-RES ovarian -1.16% | SW-620 colon -68.8% | MCF7 breast -53.6% | KM12 colon -92.7%

OC1(c2ccc(Cl)cc2Cl)c2ccccc2C2=NCCN21 (stereo not given)
inactive: NCI-H23 lung 88.5% | NCI-H226 lung 71.3% | NCI-H322M lung 98.6% | HOP-62 NSCLC 78.7% | NCI-H460 lung 105% | 786-0 renal 87.9% | MDA-MB-231 breast 85.2% | SF-268 CNS 103% | SF-539 CNS 102% | M14 melanoma 102% | PC-3 prostate 79% | UACC-62 melanoma 94% | SK-MEL-28 melanoma 111% | UO-31 renal 82.1% | OVCAR-5 ovarian 94.4% | OVCAR-3 ovarian 85.6% | NCI/ADR-RES ovarian 96.3% | SW-620 colon 92.7% | MCF7 breast 96.4% | KM12 colon 101%

[O]=[Sn]([CH]1CCCCC1)[CH]1CCCCC1
active: NCI-H23 lung -93.5% | NCI-H226 lung -74% | NCI-H322M lung -96.7% | HOP-62 NSCLC -91.8% | NCI-H460 lung -85.8% | 786-0 renal -97.6% | MDA-MB-231 breast -78.3% | SF-268 CNS -98.9% | SF-539 CNS -92.5% | M14 melanoma -88.6% | PC-3 prostate -91.2% | UACC-62 melanoma -93.3% | SK-MEL-28 melanoma -94.8% | UO-31 renal -90.4% | OVCAR-5 ovarian -97.1% | OVCAR-3 ovarian -98% | NCI/ADR-RES ovarian -83.2% | SW-620 colon -86.8% | MCF7 breast -88% | KM12 colon -94%
